# Results: PubChem BioAssay (EPA / NIEHS)
# Inconclusive results are not listed. A structure can be active in one record and inactive in another. Active and inactive are the calls of the source. The calls were made as follows: active = hit-call score of the fitted dose curve at least 0.9, where 1 is the maximum; inconclusive = response in the unintended direction; inactive = score below 0.9.
# Assay: Tanguay_ZF_120hpf_JAW_legacy: (Legacy) Oregon State University Tanguay Lab 120 Hour Post-fertilization zebrafish Assay for Jaw Malformation (AID 2283638);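 as to AC50: active means more embryos with jaw malformation than DMSO controls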
# Protocol: Tanguay_ZF_120hpf_legacy is a whole embryo, multiplexed endpoint assay using zebrafish larvae exposed for 120 hours post fertilization on a 96-well plate.Tanguay_ZF_120hpf_JAW_legacy is one of one assay component(s) measured or calculated from the Tanguay_ZF_120hpf_legacy assay. It is designed to make measurements of zebrafish development as detected with brightfield microscopy of developing zebrafish embryos.Data from the assay component Tanguay_ZF_120hpf_JAW_legacy was analyzed into 1 assay endpoints. This assay endpoint, Tanguay_ZF_120hpf_JAW_legacy, was analyzed in the positive analysis fitting direction relative to DMSO as the negative control and baseline of activity. Using a type of morphology reporter, gain-of-signal activity can be used to understand changes in developmentals as they relate to the whole embryo. To generalize the intended target to other relatable targets, this assay endpoint is annotated to the zebrafish development intended target family, where the subfamily is embryonic jaw development.
# Zebrafish husbandry: Tropical 5D wild-type adult zebrafish were housed in at an approximate density of 1000 per 100 gallon tank at the Sinnhuber Aquatic Research Laboratory, Oregon State University, Corvallis, OR. Each tank was kept at standard laboratory conditions of 28C on a 14-h light/10-h dark photoperiod in fish water consisting of reverse osmosis water supplemented with a commercially available salt (Instant Ocean). Spawning funnels were placed into the tanks the night prior, and embryos were collected and staged. To increase bioavailability, the chorion was enzymatically removed using pronase (63.6mg/ml, >/= 3.5U/mg, Sigma-Aldrich: P5147) at 4 hours post fertilization (hpf) using a custom automated dechorionator.Chemical exposures: Six hpf dechorionated embryos were placed 1 embryo per well in a 96-well plate prefilled with 90 ul of EM using automated embryo placement systems (AEPS). Ten microliters of each row of dilution plate 2 was added to 2 exposure plates. The final DMSO concentration used was 0.64% (vol/vol). Thirty-two embryos were also exposed to 5uM trimethyltin chloride (positive control). Plates were sealed to prevent evaporation and foil covered to reduce light exposure and kept in a 28C incubator. Embryos were statically exposed until 120 hpf. At 24 hpf, embryos were assessed for photomotor response using a custom photomotor response analysis tool (PRAT) and for developmental toxicity endpoints (MO24: mortality at 24 hpf, DP: developmental progression, SM: spontaneous movement, and NC: notochord distortion). At 120 hpf, locomotor activity was measured using Viewpoint Zebralab and assessed for 18 endpoints. Zebrafish acquisition and analysis program (ZAAP), a custom program designed to inventory, acquire, and manage zebrafish data, was used to collect developmental endpoints as either present or absent (i.e., binary responses were recorded). If mortality occurred for an embryo (at either 24 or 120 hpf), the non-mortality endpoints were not measured.
SMILES,outcome,AC50
C[C@@H]1C[C@@H]([C@H](O)CC2CC(=O)NC(=O)C2)C(=O)[C@@H](C)C1,inactive,–
NC(=O)O,inactive,–
CC(C)(C)c1cc(O)ccc1O,inactive,–
O=C(Nc1ccc2[nH]ccc2c1)c1cc2cc(F)ccc2n1Cc1cccc(F)c1,inactive,–
O=C(O)C(F)(F)C(F)(F)C(F)(F)C(F)(F)C(F)(F)C(F)(F)F,inactive,–
CC(=O)[O][Hg][c]1ccccc1,inactive,–
O=c1[nH]c(=O)[nH]c(=O)[nH]1,inactive,–
C=C(C)C(=O)[O][Sn]([CH2]CCC)([CH2]CCC)[CH2]CCC,inactive,–
O=[N+]([O-])c1ccc(O)c([N+](=O)[O-])c1,inactive,–
CCOP(=S)(OCC)SCSP(=S)(OCC)OCC,inactive,–
CN(C)N=O,inactive,–
CC12CC1(C)C(=O)N(c1cc(Cl)cc(Cl)c1)C2=O (stereo unspecified),inactive,–
COc1cc(-c2ccc(N)c(OC)c2)ccc1N,inactive,47 µM (active)
Oc1cccc2cccnc12,inactive,–
Cc1ccccc1N,inactive,–
C[C@]12CCC(=O)C[C@@H]1CC[C@@H]1[C@@H]2CC[C@]2(C)[C@@H](O)CC[C@@H]12,inactive,–
CC(C)(c1ccccc1)c1ccc(O)c(C(C)(C)c2ccccc2)c1,inactive,–
O=C1C2(Cl)C3(Cl)C4(Cl)C(Cl)(Cl)C5(Cl)C3(Cl)C1(Cl)C5(Cl)C24Cl (stereo unspecified),–,8.93 µM (active)
CCCCCCCCc1ccc(O)cc1,inactive,–
Cn1sc(Cl)cc1=O,inactive,–
CCC(=O)C(CC(C)N(C)C)(c1ccccc1)c1ccccc1 (stereo unspecified),–,34.4 µM (active)
CC(C)(OO)c1ccccc1,inactive,–
CCN1CCC2(CC1)COc1cc3c(cc12)N(C(=O)c1ccc(-c2ccc(-c4nnc(C)o4)cc2C)cc1)CC3,inactive,–
ClC1(Cl)C2(Cl)C3(Cl)C4(Cl)C(Cl)(Cl)C5(Cl)C3(Cl)C1(Cl)C5(Cl)C24Cl (stereo unspecified),inactive,–
CCOP(=S)(OCC)Oc1nc(Cl)c(Cl)cc1Cl,inactive,–
O=C(O)C(Cl)(Cl)Cl,inactive,–
C=CC(=O)OCCCCCC(C)C,inactive,–
ClCC(Cl)CCl,inactive,–
O=C(O)C(F)(F)C(F)(F)C(F)(F)C(F)(F)C(F)(F)C(F)(F)C(F)(F)C(F)(F)C(F)(F)C(F)(F)F,inactive,–
CCC(C)(C)c1ccc(O)c(C(C)(C)CC)c1,inactive,–
